Results on five compounds are retold here after PubChem BioAssay (NCATS).

The subject of one test is MCC-26. Briefly: qHTS assay to identify novel small-molecules to repurpose for Merkel cell carcinoma treatment (AID 1296009). Note: nearly all actives have a fitted effect of over 60% in size. Note: potency is the fitted concentration of half-maximal effect. The settings on record: MCC and control cell lines, CellTiter-Glo viability, 72 h; series mostly up to 46 µM. In outline:
(§1)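 72 hr, 37 degree celsius; NPC 8-pt / MIPE 11-pt dose response; compound pinned in DMSO; CellTiter-Glo, 10 min RT, luminescence; normalized to no-cell and DMSO controls.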
On the technique in general: Quantitative high-throughput screening tests each substance at several concentrations.

The test system of another test is MKL-1. The description is as above. The settings on record: MCC and control cell lines, CellTiter-Glo viability, 72 h; series mostly up to 46 µM. In outline:
as §1

In a further test the test system is MKL-2. Described as above. The settings on record: MCC and control cell lines, CellTiter-Glo viability, 72 h; series mostly up to 46 µM. The method in brief:
as §1
On the technique in general: In ATP-based viability assays light output follows the ATP content of the culture.

A further test relates to NIH3T3. The test is described as above. To be noted: MCC and control cell lines, CellTiter-Glo viability, 72 h; at 44.8 µM (top of the series) unless noted. The method in brief: as §1
Another test has as its system UISO. The test is described as above. To be noted: MCC and control cell lines, CellTiter-Glo viability, 72 h; series mostly up to 46 µM. The method in brief:
as §1

The test system of the next test is WaGa. The test is described as above. To be noted: MCC and control cell lines, CellTiter-Glo viability, 72 h; series mostly up to 46 µM. The method in brief: as §1
The test system of a further test is C33A. Briefly: Primary qHTS to identify gynecologic anti-cancer compounds using libraries of approved drugs and bioactive compounds (AID 1345084). Note: nearly all actives have a fitted effect of over 55% in size. The settings on record: Gynecologic cancer cell panel viability, ATPlite luminescence, 48 h; series mostly up to 57.5 µM. In outline: (§2)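 Five-concentration response, 48 h; readout is ATP-driven luciferase luminescence.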

The next test has as its system CASKI. The description is as above. To be noted: Gynecologic cancer cell panel viability, ATPlite luminescence, 48 h; series mostly up to 57.5 µM. The method in brief:
as §2

The subject of a further test is Es-2. The description is as above. To be noted: Gynecologic cancer cell panel viability, ATPlite luminescence, 48 h; series mostly up to 57.5 µM. The method in brief:
as §2

The subject of another test is HeLa. The description is as above. To be noted: Gynecologic cancer cell panel viability, ATPlite luminescence, 48 h; series mostly up to 57.5 µM. The method in brief: as §2
A further test has as its system Hek293T. The test is described as above. To be noted: Gynecologic cancer cell panel viability, ATPlite luminescence, 48 h, control line for the selectivity index; series mostly up to 57.5 µM. In outline: as §2
In a further test the test system is JEG-3. The description is as above. To be noted: Gynecologic cancer cell panel viability, ATPlite luminescence, 48 h; series mostly up to 57.5 µM. The method in brief:
as §2

For the next test, the system named is OV90. Described as above. The settings on record: Gynecologic cancer cell panel viability, ATPlite luminescence, 48 h; series mostly up to 57.5 µM. The method in brief: as §2
Another test concerns PA-1. The test is described as above. The settings on record: Gynecologic cancer cell panel viability, ATPlite luminescence, 48 h; series mostly up to 57.5 µM. In outline:
as §2

The next test relates to SKOV3. The test is described as above. The settings on record: Gynecologic cancer cell panel viability, ATPlite luminescence, 48 h; series mostly up to 57.5 µM. In outline:
as §2

In another test the test system is Tov-21-G. The description is as above. To be noted: Gynecologic cancer cell panel viability, ATPlite luminescence, 48 h; series mostly up to 57.5 µM. In outline:
as §2

The test system of another test is Tov112D. The test is described as above. To be noted: Gynecologic cancer cell panel viability, ATPlite luminescence, 48 h; series mostly up to 57.5 µM. The method in brief:
as §2

Test [1] is described as follows: Drug repurposing screens with cells derived from glioblastoma tumor samples (AID 1345199). Note: nearly all actives have a fitted effect of over 40% in size. Note: potency is the fitted concentration of half-maximal effect. The settings on record: GBM patient neurospheres viability, ATP luminescence, 48 h. In outline:
(§3)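 Four patient lines of CD133+ GBM neurospheres were screened at several concentrations; hits were retested in those lines plus three slower-growing GBM lines, using 48-hour treatment and ATP-based viability.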

Another test relates to astro. The test is described as above. To be noted: viability, ATP luminescence, 48 h; series mostly up to 45.9 µM. In outline:
as §3

In another test the test system is CAOV3. In words: Primary qHTS to identify gynecologic anti-cancer compounds using libraries of approved drugs and bioactive compounds (AID 1345084). Note: nearly all actives have a fitted effect of over 55% in size. The settings on record: Gynecologic cancer cell panel viability, ATPlite luminescence, 48 h; series mostly up to 57.5 µM. In outline: as §2
Where [2] appears, read: at 45.9 µM (top of the series), tumour line B.
The mark [3] stands for this setting: at 45.9 µM (top of the series), tumour line D.
Setting [4] is: at 46.1 µM (top of the series), tumour line C.
Setting [5] is: at 46 µM (top of the series), tumour line A.

Molecules are shown by their SMILES. Results filed as inconclusive are left out. Unmarked numbers belong to inactive results. Active and inactive are the calls of the source. Calls come from the whole dose curve; as a rule, active = well fitted curve in the direction sought with a large enough effect; inconclusive = small, poorly fitted or top-dose-only effect, or another doubt; inactive = no such curve, though single readings can be large; an effect the other way counts as inactive or inconclusive.
% is set by controls: 0 for no effect and ±100 for the full control effect.

Consider `COc1ccc2cc1Oc1cc3c(cc1OC)CC[N+](C)(C)[C@H]3Cc1ccc(cc1)Oc1c(OC)c(OC)cc3c1[C@@H](C2)[N+](C)(C)CC3`, for which the Potency entry with MCC-26, in the test on MKL-1, in the test with MKL-2, in the test with UISO, with WaGa and in the test on C33A was “inactive” each time. Besides, the Potency result in the test on CASKI, with Es-2, with HeLa, with Hek293T, with JEG-3 and with OV90 was “inactive” throughout. For the same compound, the Potency result in the test with PA-1, in the test on SKOV3, in the test with Tov-21-G, in the test with Tov112D and in the test with astro was “inactive” each time. In addition, the compound was classed as inactive in the test on NIH3T3. Further, the activity, negative = cell killing in test [1] (setting [2]) was -14.8%; in [1] (setting [3]) it was -5.75%; in [1] (setting [4]) it was -3.48%.
For the compound `Cc1cc(C(C#N)c2ccc(Cl)cc2)c(Cl)cc1NC(=O)c1cc(I)cc(I)c1O` (centres undefined), the Potency entry in the test with MCC-26, in the test on MKL-1, in the test on MKL-2, with C33A, with CAOV3 and in the test on CASKI was “inactive” throughout. For the same compound, the Potency entry in the test with Es-2, in the test on HeLa, in the test with Hek293T, in the test with JEG-3, in the test with OV90 and with PA-1 was “inactive” throughout. Moreover, the Potency result in the test on SKOV3, with Tov-21-G and in the test on Tov112D was “inactive” each time. The compound was called inactive in the test with NIH3T3. Moreover, the Potency was 10.6 µM (active) in the test with WaGa and 3.98 µM (active) with astro.
Take `C[C@@H]1CCN(C(=O)[C@H](CCCN=C(N)N)NS(=O)(=O)c2cccc3c2NC[C@H](C)C3)[C@@H](C(=O)O)C1`: the Potency result in the test on MCC-26, in the test with MKL-1, in the test on MKL-2, in the test on UISO, in the test on WaGa and in the test on C33A was “inactive” throughout. Further, the Potency result in the test on CASKI, in the test on Es-2, in the test with HeLa, in the test with Hek293T, in the test with JEG-3 and in the test with OV90 was “inactive” in each case. Besides, the Potency entry with PA-1, with SKOV3, with Tov-21-G, with Tov112D and in the test with astro was “inactive” throughout. Besides, the outcome in the test with NIH3T3 was inactive. Further, the activity, negative = cell killing in [1] (setting [2]) was 7.31%; in test [1] (setting [3]) it was -6.42%; in [1] (setting [5]) it was -6.41%; in test [1] (setting [4]) it was -2.45%.
For `CCCCC(CC)COC(=O)c1ccccc1O` (centres undefined), the Potency result in the test on MCC-26, in the test with MKL-1, in the test with MKL-2, in the test on UISO, with WaGa and in the test on C33A was “inactive” each time. Further, the Potency result with CASKI, in the test on Es-2, in the test with HeLa, in the test on Hek293T, with JEG-3 and in the test on OV90 was “inactive” in each case. For the same compound, the Potency result with PA-1, in the test with SKOV3, in the test with Tov-21-G, with Tov112D and in the test on astro was “inactive” in each case. For the same compound, the outcome in the test with NIH3T3 was inactive. Moreover, the activity, negative = cell killing was -9.83% in [1] (setting [2]), -3.06% in test [1] (setting [3]) and 2.02% in [1] (setting [4]).
As to `CCC(=O)Nc1ccc(O)cc1`, the Potency entry with MCC-26, in the test with MKL-1, in the test with MKL-2, in the test with UISO, in the test on WaGa and with C33A was “inactive” throughout. The Potency result in the test with CAOV3, with CASKI, in the test on Es-2, in the test with HeLa, in the test on Hek293T and with JEG-3 was “inactive” in each case. In addition, the Potency result in the test on OV90, with PA-1, in the test with SKOV3, with Tov-21-G, in the test with Tov112D and in the test on astro was “inactive” in each case. Moreover, the activity, negative = cell killing was -16% in test [1] (setting [2]), -0.42% in [1] (setting [3]), -15.2% in test [1] (setting [5]) and -16.9% in [1] (setting [4]).
